Source: ChEMBL document CHEMBL3433997, “St. Jude Leishmania screening dataset” (2016)

How the values were obtained:
Type in all cases: functional
[1] = target: Solute carrier family 2, facilitated glucose transporter member 1 (Homo sapiens) (UniProt P11166); experiment: ST_JUDE_LEISH: Cytotoxicity at 2uM final concentration against transgenic Leishmania Mexicana promastigotes LmGLUT1 that are glucose transport deficient and complemented with the human glucose transporter GLUT1. Activity is measured by DNA content using SYBR green in vitro
Solute carrier family 2, facilitated glucose transporter member 1 (Homo sapiens), sequence (P11166 whole entry): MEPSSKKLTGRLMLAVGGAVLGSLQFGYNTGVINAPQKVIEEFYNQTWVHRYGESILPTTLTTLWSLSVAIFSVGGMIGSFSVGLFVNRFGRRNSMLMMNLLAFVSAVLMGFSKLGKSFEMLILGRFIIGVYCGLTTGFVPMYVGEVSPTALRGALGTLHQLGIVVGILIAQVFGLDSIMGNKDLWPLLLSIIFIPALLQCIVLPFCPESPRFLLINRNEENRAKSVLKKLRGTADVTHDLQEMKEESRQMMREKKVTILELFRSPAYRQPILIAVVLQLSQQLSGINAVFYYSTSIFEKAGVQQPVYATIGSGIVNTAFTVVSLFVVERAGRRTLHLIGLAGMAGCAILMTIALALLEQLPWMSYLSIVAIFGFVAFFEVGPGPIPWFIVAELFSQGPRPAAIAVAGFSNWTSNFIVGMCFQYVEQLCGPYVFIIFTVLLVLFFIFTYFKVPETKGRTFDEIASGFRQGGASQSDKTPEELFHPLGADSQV

[2] = target: Hexose transporter 1 (Plasmodium falciparum) (UniProt O97467); experiment: ST_JUDE_LEISH: Cytotoxicity at 2uM final concentration against transgenic Leishmania Mexicana promastigotes LmPfHT that are glucose transport deficient and complemented with the Plasmodium falciparum hexose transporter. Activity is measured by DNA content using SYBR green in vitro
[3] = target: Glucose transporter (Leishmania mexicana) (UniProt O61059); experiment: ST_JUDE_LEISH: Cytotoxicity at 2uM final concentration against transgenic Leishmania Mexicana promastigotes LmGT2 that are glucose transport deficient and complemented with the L. Mexicana glucose transporter 2. Activity is measured by DNA content using SYBR green in vitro

Row | SMILES | inhibition [1] | inhibition [2] | inhibition [3]
1 | OC(CNc1cccc(Cl)c1)Cn1c2ccc(Cl)cc2c2cc(Cl)ccc21 (stereo unspecified) | 3.75% | 1.59% | 2.34%
2 | CCN(CC)CCCNC(=O)/C(=C/C=C/c1cc2cc(Cl)c(Cl)cc2[nH]1)OC | 7.56% | 11.3% | 7.84%
3 | COc1ccc2[nH]c(C)cc(=NN=Cc3cc(C)ccc3O)c2c1 | 13.1% | 11.2% | 8.77%
4 | Oc1ccc(CCNc2nc(NCCOc3ccccc3-c3ccccc3)nc(N3CCNCC3)n2)cc1 | 1.26% | 0.85% | 1.75%
5 | COc1ccc(C(C(=O)NC2CCN(C[C@H](O)c3ccnc4ccc(OC)cc34)CC2)N2CCN(c3ccc([N+](=O)[O-])cc3)CC2)cc1 (stereo partly specified) | 2.67% | 1.79% | 2.85%
6 | CC(C)(C)c1cc(C(=O)Nc2cccnc2)cc(C(=O)Nc2cccnc2)c1 | 2.58% | 1.97% | 2.38%
7 | COc1ccc(C(=O)CCc2ccc(O)cc2)cc1 | 1.26% | 1.48% | 2.43%
8 | Cc1cc(Oc2cc(NC(=O)c3sc4ncn(Cc5ccccc5F)c(=O)c4c3C)cc([N+](=O)[O-])c2)ccc1Cl | 1.2% | 1.84% | 1.68%
9 | Cc1nc(NC(=N)N)nc2ccc(C(C)(C)C)cc12 | 0.73% | 0.81% | 1.22%
10 | O=C(/C=C/c1ccc(Cl)c(Cl)c1)NC1CCN(CCNC(=O)c2cccc(Cl)c2)CC1 | 4.41% | 3.11% | 2.53%
11 | CC(C)(C)c1ccc2[nH]c(-c3ccc(/C=C/C(=O)NC4CCN(Cc5ccccc5)CC4)cc3)nc2c1 | 9.73% | 10.5% | 7.5%
12 | O=C(NNC(=O)c1ccc(CCN2CCC(c3nc(COCC(F)(F)F)c(-c4ccc(F)cc4)o3)CC2)cc1)Nc1ccc(Oc2ccccc2)cc1 | -0.99% | -0.56% | -0.09%
13 | O=C(NCCCN1CCOCC1)c1ccc(-c2cccc(NC(=O)c3ccc(Cl)c(Cl)c3)c2)cc1 | 2.04% | 1.79% | -0.88%
14 | CO/C(=C\C=C\c1cc2cc(Cl)c(Cl)cc2[nH]1)C(=O)NCCCN1CCN(c2cccc(Cl)c2)CC1 | -1.14% | -0.72% | -1.82%
15 | CCCC(C)NC(=O)[C@H](CC1CCCCC1)NC(=O)c1ccc(O)c(-c2ccc(OC)cc2)c1 (stereo partly specified) | 2.7% | 0.19% | 2.85%
16 | CN(C)Cc1c(O)ccc2[nH]c(-c3ccc(F)cc3F)nc12 | 1.13% | 1.4% | -1.59%
17 | COc1ccc(-c2ccc(NC(=O)c3ccc(C#N)cc3)cc2)cc1CN1CCCC1 | 1.22% | 0.11% | -3.17%
18 | O=C1COc2ccccc2N1C/C=C(\CN1CCC(c2ccccc2)CC1)c1cc(Cl)cc(Cl)c1 | 1.77% | 1.99% | 1.69%
19 | CC(C)Cn1c(N)cc(=O)n(C)c1=O | 3.76% | 3.45% | 3.72%
20 | Cc1ccc2[nH]c(-c3cc(-c4ccc(OCc5ccccc5)cc4)cnc3N)nc2c1 | 1.75% | 2.05% | -0.31%
21 | CCN(CC)CCNC(=O)/C(=C/C=C/c1cc2cc(Cl)c(Cl)cc2[nH]1)OC | 2.44% | -0.18% | -1.46%
22 | CCc1sc(N2CCN(C)CC2)nc1C(=O)NCCc1ccc(Cl)c(Cl)c1 | 4.62% | 3.9% | 3.6%
23 | COc1ccc(-c2c3c(=O)n(C)c(=O)n(C)c3c3nnc4ccccc4n23)cc1 | 0.81% | 1.06% | 1.3%
24 | COc1ccc(Cl)cc1NC(=O)Nc1ccnc2ccccc12 | 14.6% | 13.4% | 6.32%

Row | SMILES | inhibition [1] | inhibition [2] | inhibition [3]
25 | Cc1ccc(Oc2cnn(C)c(=O)c2Nc2cccc(C(=O)NCCc3ccccn3)c2)c(C)c1 | 4.16% | 4.25% | 3.26%
26 | COc1cc2c(cc1OC)CC(NCc1ccc(-c3ccc4nc[nH]c4c3)cc1)C2 | 5.26% | 5.44% | 4.38%
27 | CCNc1cc(C(=O)N[C@@H](Cc2ccccc2)[C@H](O)CNCCC(C)(C)C)c(F)c(N2CCCCS2(=O)=O)c1 | 6.09% | -0.44% | 0.33%
28 | CC(CCNc1c2ccccc2nc2ccccc12)N1CCN(C)CC1 (stereo unspecified) | 30.8% | 29.1% | 20.8%
29 | CCCN1CCN(CCCCNc2c3ccccc3nc3ccccc23)CC1 | 51.5% | 73.8% | 27.7%
30 | COc1cc(N(Cc2ccc(F)cc2)C(=O)c2ccc(-c3ccccc3)cc2)ccc1OCCN1CCCC1 | 9.7% | 5.41% | 7.12%
31 | COCCNCc1cccc(-c2ccc3c(Nc4ccc(Oc5ccccc5)cc4)ccnc3c2)c1 | -0.07% | 1.17% | -0.14%
32 | Nc1c2c(nc3ccc(Oc4ccc(Cl)cc4)cc13)CCCC2 | 60.9% | 70.5% | 40.5%
33 | Clc1cccc(CNc2nc(NCCc3c[nH]cn3)nc(NC3CCCCC3)n2)c1 | 3.76% | 3.97% | 2.21%
34 | Cc1cc(OCCCN2CCN(CCN3CCOCC3)CC2)ccc1NC(=O)COc1ccc(Cl)cc1C(=O)c1cc(Cl)cc(C#N)c1 | 2.6% | 0.79% | 2.48%
35 | CC1CCCN(C(=O)C(C)Nc2cc(Cl)ccc2N2CCOCC2)C1 (stereo unspecified) | 1.2% | 1.09% | -0.78%
36 | CN1CCN(CCCN(Cc2ccc(-c3ccc(CNC4CCCC4)cc3)cc2)C(=O)CCC2CCCC2)CC1 | 76.5% | 79.8% | 5.69%
37 | S=c1nc(-c2ccccc2)n2ccsc2n1 | 1.86% | 2% | 2.44%
38 | CCCCCCN1CCCN(Cc2cccc(C(=O)Nc3ccc(C(C)(C)C)cc3)c2)CC1 | 1.39% | 0.8% | 0.65%
39 | COc1ccc(-c2ccc([N+](=O)[O-])cc2C(=O)NCC(C)Oc2ccc(C(F)(F)F)cc2)cc1 (stereo unspecified) | -0.75% | -1.3% | -3.99%
40 | CCCCCCN1CCC(NCc2ccc(OCCN3CCCC3)cc2)CC1 | -1.34% | -0.02% | -0.15%
41 | CN1CCC(C(=O)N(Cc2ccc(-c3ccc(CNCCc4ccc(S(C)(=O)=O)cc4)cn3)cc2)C2CCN(Cc3ccccc3)CC2)CC1 | 3.07% | 2.62% | 5.75%
42 | OC1CCCN(Cc2cccc(-c3ccc(-c4nc5cc(C(F)(F)F)ccc5[nH]4)cc3)c2)C1 (stereo unspecified) | 2.67% | 2.8% | 3.54%
43 | CC(C)C[C@H](NC(=O)c1cc2cc(OCCN3CCNCC3)ccc2o1)C(=O)NC1CC[C@@H](C)N(C(=O)Nc2ccc(Cl)cc2)CC1=O (stereo partly specified) | 3.2% | 5.04% | 3.85%
44 | CCOC(=O)c1c(SCc2cccc(F)c2F)[nH]c2ccccc2c1=O | 0.37% | -0.99% | 1.97%
45 | CCOc1ccc2c(c1)OC(c1ccccc1)(C(F)(F)F)NC2=O (stereo unspecified) | 0.56% | -0.92% | 1.65%
46 | Cc1noc(C)c1-c1cccc(CNCc2ccc(-c3ccc(-c4nc5cc(F)ccc5[nH]4)s3)cc2)c1 | 11.2% | 10.3% | 10.2%
47 | CC(C)NCc1ccc(-c2cccc(NC(=O)c3ccc(C#N)cc3)c2)cc1 | 6.75% | 4.9% | 7.32%
48 | Cc1cc(-c2cccc3c(C(=O)N4CCc5cc6nccc(N7CCCN(C)CC7)c6cc54)cccc23)cc(C)n1 | -0.39% | 1.02% | 1.14%

Row | SMILES | inhibition [1] | inhibition [2] | inhibition [3]
49 | CN(C)CCOc1cccc(-c2cnc(N)c(-c3nc4cc(S(C)(=O)=O)ccc4[nH]3)c2)c1 | 1.53% | 2.26% | 2.58%
50 | COc1cc2nc(Nc3ccc(Oc4ccccc4)cc3)nc(Nc3ccc(Oc4ccccc4)cc3)c2cc1OC | 6.52% | 3.92% | 6.04%
51 | O=[N+]([O-])c1cccc(CNC2CCN(Cc3ccc(-c4ccccc4)cc3)CC2)c1 | 1.94% | 8.06% | 2.9%
52 | Cn1c(NC(=O)C2CCC(CNC(=O)c3ccc(O)c(-c4cccc([N+](=O)[O-])c4)c3)CC2)nc2ccccc21 (stereo unspecified) | 1.57% | 2.47% | 2.44%
53 | O=C(NC1CCN(Cc2cccc(C(F)(F)F)c2)CC1)c1ccc(-c2cccc(Cl)c2)s1 | 3.3% | 2.49% | 5.19%
54 | CC(C)c1ccc(NC(=O)N2CCc3ccc(OCCN(C(C)C)C(C)C)cc32)c(Br)c1 | -3.12% | 0.76% | 1.63%
55 | CN(C)Cc1ccc(-c2cccc(NC(=O)c3ccc(Cl)cc3)c2)cc1 | -2.32% | -0.06% | 0.23%
56 | C=CCOc1cc(Cc2cnc(N)nc2N)cc(OC)c1OC | 1.5% | -3.15% | -1.97%
57 | Cc1ccc(C)c(NC(=O)Nc2ccc(Nc3nc(C)cc(N4CCOCC4)n3)cc2)c1 | 1.4% | 0.2% | -5.61%
58 | N#CC(NC(=O)C=Cc1ccccc1)c1ccccc1 (stereo unspecified) | -1% | -2.81% | -0.2%
59 | O=C(Nc1ccc(-c2nc3ccccc3[nH]2)cc1)c1ccc(N2CCCC2)c([N+](=O)[O-])c1 | 0.71% | 2.01% | 1.2%
60 | Cc1nc(Nc2ccc(F)cc2)nc(N2CCc3ccccc3C2C)c1CO (stereo unspecified) | 5.38% | 7.38% | 1.5%
61 | COc1ccc(-c2cccc(NC(=O)c3cccc(Cl)c3)c2)cc1CNC(C)C | 1.6% | -0.57% | 1.24%
62 | O=C(/C=C/c1ccc(C(F)(F)F)cc1)NCCCCCN1CCN(C(=O)Nc2ccc(Cl)c(Cl)c2)CC1 | 0.91% | 2.31% | -0.42%
63 | Cc1ccccc1N1CCN(c2ncc(C(=O)NC3CC3)cc2Cl)CC1 | 6.45% | 6.74% | 5.71%
64 | Cc1ccc(NC(=O)Nc2ccc(Br)cc2)cc1OCCN(C)C | 5.98% | 3.65% | 2.82%
65 | FC(F)(F)c1ccc2[nH]c(-c3ccc(-c4cccc(CNCc5cnn(-c6ccccc6)n5)c4)s3)nc2c1 | 2.87% | 3.4% | 2.46%
66 | COc1ccc(-c2cnc3ccc(NCCCO)nn23)cc1OC | -0.63% | 0.58% | 1.14%
67 | COc1cc2nc(N3CCC(CNC(=O)c4ccc(-c5ccc(C#N)cc5)cc4)CC3)nc(N)c2cc1OC | 1.64% | 1.87% | 1.74%
68 | O=C(NCCc1ccc(Cl)c(Cl)c1)[C@@H]1CCCN1C(=O)c1ccc(O)c(-c2ccc(Cl)c(Cl)c2)c1 | -1.56% | -0.69% | -1.51%
69 | CCCCCCc1ncc(-c2cc3cc(O)c(-c4ccccc4)cc3oc2=O)s1 |  |  | -5.92%
70 | Nc1ccc(-c2ccc(NC(=O)Nc3cc(C(F)(F)F)ccc3F)cc2)cn1 | 7.37% | 4.54% | 2.2%
71 | CN(C)CCOc1ccc(-c2cc(-c3ccc(Cl)c(O)c3)c(-c3ccncc3)[nH]2)cc1 | -0.18% | -0.32% | 0.48%
